From PubChem BioAssay come the findings set out here.

The inhibition is the drop in the measured response relative to a control, in per cent.

SMILES strings stand for the structures. Values without a mark were called inactive. Active and inactive are the calls of the source.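 How the source made its calls: active means inhibition above the hit cutoff set in the earlier primary screen (cut at about 27% in these data); inactive means the rest.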

Sequence of Protein phosphatase methylesterase 1 (Homo sapiens) (Q9Y570 whole entry, looked up): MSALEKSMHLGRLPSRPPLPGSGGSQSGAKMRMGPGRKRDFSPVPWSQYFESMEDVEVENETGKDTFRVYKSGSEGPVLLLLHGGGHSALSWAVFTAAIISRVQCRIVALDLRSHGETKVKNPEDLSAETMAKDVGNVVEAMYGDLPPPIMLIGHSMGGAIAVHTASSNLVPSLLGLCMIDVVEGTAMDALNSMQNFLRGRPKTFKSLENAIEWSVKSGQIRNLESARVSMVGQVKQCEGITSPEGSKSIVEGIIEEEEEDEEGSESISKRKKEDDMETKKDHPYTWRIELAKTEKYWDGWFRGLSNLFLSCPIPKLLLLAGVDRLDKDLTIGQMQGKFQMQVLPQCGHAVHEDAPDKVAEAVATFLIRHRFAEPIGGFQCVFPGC

This assay addresses Protein phosphatase methylesterase 1 (Homo sapiens) (UniProt Q9Y570). The experiment in a line: human PME-1 methylesterase inhibition confirmation – biochemical, fluorescence polarization, FP-Rh probe, triplicate (AID 2171).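 Further: 0% = enzyme with DMSO and 100% = wells lacking PME-1.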 The settings on record: recombinant PME-1, FP-Rh probe fluorescence polarization; at 5.9 µM; active compounds read high. A general note: In fluorescence polarisation assays a small probe gives low polarisation when free and higher when bound to something large.
In the case of `O=C(NNc1nc2c(F)cccc2s1)c1cc(=O)c2ccccc2o1`, the inhibition is 58.6% (active). As to `O=C(NNc1c2ccccc2nc2ccccc12)c1ccccc1O`, the inhibition is 65.5% (active). The figure for `COc1ccc2[nH]c(O)c(N=NC(=O)c3ccc(NS(=O)(=O)c4cccs4)cc3)c2c1` is 19.4%. `Cc1cc(N/N=C/c2ccc(O)c(C)c2O)nc(-c2ccccc2O)n1`: the inhibition was 27.9% (active). For `N#CCN(CC#N)C(=O)C1c2ccccc2Oc2ccccc21` the value was 0.3%; for `O=C(Nc1cccc(-c2csc(Nc3ccc(Cl)cc3)n2)c1)c1cc([N+](=O)[O-])cc(C(F)(F)F)c1`, -16.1%; for `COc1cc(/C=N/NC(=S)Nc2cccc(S(=O)(=O)N(C)C)c2)ccc1O`, 14.1%. The figure for `COc1ccc(C(=O)c2sc3nc(-c4ccccc4)ccc3c2N)cc1` is 11.8%; for `Cn1c2ccccc2c2cc(/C=N/NC(=O)c3cc(O)ccc3O)ccc21` it is 40.5% (active); for `Nc1ccc2nc3c(=O)n(CCc4ccccc4)c(=O)[nH]c3nc2c1` it is 51.2% (active). `CCn1cc(C(=O)NCCCN2CCCC(C)C2)c(=O)c2cc(S(=O)(=O)N(C)C3CCCCC3)ccc21` (stereo not given): the inhibition was 45.2% (active).

Take `COc1ccccc1N1CCN(C(=O)C2CCN(S(=O)(=O)c3ccc(C)cc3)CC2)CC1`: the inhibition was 15.3%.

Consider `O=S(=O)(Nc1nc2ccccc2nc1Nc1cccc(S(=O)(=O)N2CCCCC2)c1)c1ccccc1`, for which the inhibition was 34.9% (active). With `COc1ccc2[nH]c(=O)c(-c3noc(-c4ccccc4)n3)cc2c1`, the inhibition was 28.2% (active). The figure for `O=C1C=C(N2CCCCC2)c2ccccc2C1=O` is 43% (active); for `CCOC(=O)Cc1csc(NC(=O)c2sc3nc4ccc(C)cc4cc3c2N)n1` it is 21%. In the case of `Cc1cccc2cc(C#N)c(SCC#N)nc12`, the inhibition is 3.95%.

Turning to `Cc1nc(S/C(=C/c2ccc(-c3cc(Cl)ccc3C)o2)C(=O)O)n[nH]1`, the inhibition was 26.7% (active). The figure for `O=C(O)c1ccccc1-c1ccccc1C(=O)Nc1ccc(-c2nc3cc(Cl)ccc3o2)cc1` is 22.2%; for `O=C(O)COc1ccccc1/C=N/Nc1ccc(S(=O)(=O)Nc2ccc(Cl)cc2)cc1[N+](=O)[O-]` it is 62.7% (active); for `COC(=O)c1ccc(C2Nc3cccc4cccc(c34)N2)cc1` it is 51.9% (active). The figure for `COc1ccc(S(=O)(=O)N2CCCCCC2)cc1NC(=O)Cc1cc(OC)c(OC)c(OC)c1` is 64% (active); for `COc1ccc(OC)c(-c2c3cc(O)c(=O)cc-3oc3cc(O)c(O)cc23)c1` it is 169% (active); for `O=C(N/N=C/c1c[nH]c2ccccc12)c1cc(-c2cccc3ccccc23)n[nH]1` it is 2.43%. The figure for `CCOc1cccc(/C=C/c2ccc3cccc(O)c3n2)c1O` is 26.6% (active); for `CC(=O)Nc1ccc(Nc2nc(C)c([N+](=O)[O-])c(Nc3ccccc3)n2)cc1` it is 19.7%.

As to `O=C(Nc1ccc(Nc2ccccc2)cc1)Nc1ccccc1Cl`, the inhibition was -2.21%. For `CCOc1ccc(NC(=S)NNc2ccnc3cc(Cl)ccc23)cc1` the value was 28.3% (active); for `CCN(CC)C(=O)C1c2ccccc2Oc2ccccc21`, 7.22%. Turning to `COc1ccc(OC)c(N2C(=O)CC(Cc3ccc(C)cc3)C2=O)c1` (stereo not given), the inhibition was 0.52%. For `O=C(O)c1ccc(-c2ccc(/C=N/Nc3ccc([N+](=O)[O-])cc3)o2)cc1` the value was 33.5% (active). The figure for `CCCCN(C)C1=CC2=CC(=C(C#N)C#N)CCC2CC1` (stereo not given) is -13%. For `O=[N+]([O-])c1ccccc1/C=C/C=N/Nc1ccc(S(=O)(=O)Nc2ccc(Cl)cc2)cc1[N+](=O)[O-]` the value was 14.2%; for `CCN1CCc2c(sc(NC(=O)Nc3ccc(Cl)c(Cl)c3)c2C(N)=O)C1`, 14.2%. As for `CCOC(=O)c1c(C)[nH]c(C)c1S(=O)(=O)N(C)CC(=O)Nc1cc(C)ccc1OC`, the inhibition was 24.4%. In the case of `N#Cc1cc2ccccc2nc1SCC(=O)Nc1ccccc1N1CCOCC1`, the inhibition was 20.3%. For `CCOC(=O)N1CC=C2C(C#N)=C(N)C(C#N)(C#N)[C@H](c3cccs3)C2C1` (stereo not given in full) the value was 35.2% (active). On to `Cc1ccc(S(=O)(=O)N2CCN(C(=O)Cn3c(=O)cnc4ccccc43)CC2)cc1`, for which the inhibition was 25.8%.

`O=c1cc(N2CCCCC2)c(-c2ccccc2)nn1Cc1c(Cl)cccc1Cl`: the inhibition is 25.3%. For `Cn1nc(-c2ccc(Cl)cc2)nc2c(=O)n(C)c(=O)nc1-2` the value was 44.8% (active).
